# Measured values: the supplement of paper PMC11732987, “Enantioselective OTUD7B fragment discovery through chemoproteomics screening and high-throughput optimisation” (Communications Chemistry, 2025)
# Unmarked numbers belong to inactive results.
# Columns and labels:
# Experiment in all cases: log2 ratio of Biotin-Ahx-Ub-VS probe labelling (fragment/DMSO); higher = less target engagement (more negative = stronger competition), active = hit call of the paper (q ≤ 0.05, log2 ratio ≤ -1)
# Settings in all cases: compound concentration: 200 uM; treatment time: 3 h
# [1] = target: T1, USP19 (UniProt O94966)
# T1 sequence (whole entry): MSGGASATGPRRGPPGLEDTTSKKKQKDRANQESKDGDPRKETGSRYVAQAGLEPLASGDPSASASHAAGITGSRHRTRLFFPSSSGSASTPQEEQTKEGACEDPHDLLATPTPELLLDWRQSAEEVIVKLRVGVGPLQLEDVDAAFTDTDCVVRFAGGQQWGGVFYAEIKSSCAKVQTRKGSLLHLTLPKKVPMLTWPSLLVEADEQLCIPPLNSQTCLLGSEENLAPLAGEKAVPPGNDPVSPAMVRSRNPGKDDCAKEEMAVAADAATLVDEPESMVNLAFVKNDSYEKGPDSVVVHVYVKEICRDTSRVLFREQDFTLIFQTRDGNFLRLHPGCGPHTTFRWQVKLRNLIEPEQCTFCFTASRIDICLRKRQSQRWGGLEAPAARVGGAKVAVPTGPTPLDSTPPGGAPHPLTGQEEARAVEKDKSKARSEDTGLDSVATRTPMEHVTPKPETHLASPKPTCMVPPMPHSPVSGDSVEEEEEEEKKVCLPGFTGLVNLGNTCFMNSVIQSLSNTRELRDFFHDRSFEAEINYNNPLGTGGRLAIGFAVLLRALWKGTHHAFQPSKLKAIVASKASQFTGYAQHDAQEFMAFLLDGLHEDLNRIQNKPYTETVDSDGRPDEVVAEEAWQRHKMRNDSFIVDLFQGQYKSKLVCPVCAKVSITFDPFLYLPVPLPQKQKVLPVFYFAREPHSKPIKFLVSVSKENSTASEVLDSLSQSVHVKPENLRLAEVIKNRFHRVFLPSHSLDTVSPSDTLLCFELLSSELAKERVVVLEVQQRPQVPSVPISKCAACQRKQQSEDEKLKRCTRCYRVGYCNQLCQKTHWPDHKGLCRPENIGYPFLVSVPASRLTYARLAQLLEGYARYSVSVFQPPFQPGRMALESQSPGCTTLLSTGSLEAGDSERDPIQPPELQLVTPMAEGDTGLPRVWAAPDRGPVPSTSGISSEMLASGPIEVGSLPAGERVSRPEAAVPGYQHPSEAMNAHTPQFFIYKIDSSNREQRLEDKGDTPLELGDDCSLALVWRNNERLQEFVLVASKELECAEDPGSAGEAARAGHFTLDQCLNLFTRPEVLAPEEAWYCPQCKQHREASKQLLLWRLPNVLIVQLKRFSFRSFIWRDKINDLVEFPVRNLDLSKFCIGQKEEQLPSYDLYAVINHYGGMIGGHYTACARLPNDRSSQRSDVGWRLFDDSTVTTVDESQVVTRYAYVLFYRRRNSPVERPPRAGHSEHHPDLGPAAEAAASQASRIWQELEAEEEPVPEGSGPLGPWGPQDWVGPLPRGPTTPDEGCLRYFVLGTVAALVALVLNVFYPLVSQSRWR
# Summary of the method: (§1)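 Average log2 ratios of fragment over vehicle were obtained by unpaired t-test from global-median-normalised Spectronaut label-free quantities. Proteins with ≥2 unique peptides were included. HEK293T lysate (495 µg per sample) was treated in triplicate with fragment at 200 µM or vehicle for 3 h, then with Biotin-Ahx-Ub-VS at 0.5 µM final for 1 h, and labelled DUBs were NeutrAvidin-enriched and run by diaPASEF LC-MS/MS.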
# [2] = target: T2, USP22 (UniProt Q9UPT9)
# T2 sequence (whole entry): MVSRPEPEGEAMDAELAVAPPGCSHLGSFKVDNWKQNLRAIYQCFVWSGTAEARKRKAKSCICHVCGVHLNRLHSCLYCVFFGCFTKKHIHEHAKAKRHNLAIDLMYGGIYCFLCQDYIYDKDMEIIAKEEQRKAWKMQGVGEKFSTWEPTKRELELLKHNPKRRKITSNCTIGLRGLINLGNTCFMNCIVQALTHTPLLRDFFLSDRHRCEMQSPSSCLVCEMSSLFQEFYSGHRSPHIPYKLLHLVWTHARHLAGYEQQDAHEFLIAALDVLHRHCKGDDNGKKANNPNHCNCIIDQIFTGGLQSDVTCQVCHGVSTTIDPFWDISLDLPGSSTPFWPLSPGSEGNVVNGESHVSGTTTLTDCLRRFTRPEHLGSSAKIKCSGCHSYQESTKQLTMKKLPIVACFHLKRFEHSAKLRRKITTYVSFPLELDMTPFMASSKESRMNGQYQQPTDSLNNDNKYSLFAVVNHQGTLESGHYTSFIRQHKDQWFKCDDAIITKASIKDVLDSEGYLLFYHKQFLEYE
# Summary of the method: as §1
# [3] = target: USP24 (UniProt Q9UPU5)
# Sequence of USP24 (Q9UPU5 whole entry): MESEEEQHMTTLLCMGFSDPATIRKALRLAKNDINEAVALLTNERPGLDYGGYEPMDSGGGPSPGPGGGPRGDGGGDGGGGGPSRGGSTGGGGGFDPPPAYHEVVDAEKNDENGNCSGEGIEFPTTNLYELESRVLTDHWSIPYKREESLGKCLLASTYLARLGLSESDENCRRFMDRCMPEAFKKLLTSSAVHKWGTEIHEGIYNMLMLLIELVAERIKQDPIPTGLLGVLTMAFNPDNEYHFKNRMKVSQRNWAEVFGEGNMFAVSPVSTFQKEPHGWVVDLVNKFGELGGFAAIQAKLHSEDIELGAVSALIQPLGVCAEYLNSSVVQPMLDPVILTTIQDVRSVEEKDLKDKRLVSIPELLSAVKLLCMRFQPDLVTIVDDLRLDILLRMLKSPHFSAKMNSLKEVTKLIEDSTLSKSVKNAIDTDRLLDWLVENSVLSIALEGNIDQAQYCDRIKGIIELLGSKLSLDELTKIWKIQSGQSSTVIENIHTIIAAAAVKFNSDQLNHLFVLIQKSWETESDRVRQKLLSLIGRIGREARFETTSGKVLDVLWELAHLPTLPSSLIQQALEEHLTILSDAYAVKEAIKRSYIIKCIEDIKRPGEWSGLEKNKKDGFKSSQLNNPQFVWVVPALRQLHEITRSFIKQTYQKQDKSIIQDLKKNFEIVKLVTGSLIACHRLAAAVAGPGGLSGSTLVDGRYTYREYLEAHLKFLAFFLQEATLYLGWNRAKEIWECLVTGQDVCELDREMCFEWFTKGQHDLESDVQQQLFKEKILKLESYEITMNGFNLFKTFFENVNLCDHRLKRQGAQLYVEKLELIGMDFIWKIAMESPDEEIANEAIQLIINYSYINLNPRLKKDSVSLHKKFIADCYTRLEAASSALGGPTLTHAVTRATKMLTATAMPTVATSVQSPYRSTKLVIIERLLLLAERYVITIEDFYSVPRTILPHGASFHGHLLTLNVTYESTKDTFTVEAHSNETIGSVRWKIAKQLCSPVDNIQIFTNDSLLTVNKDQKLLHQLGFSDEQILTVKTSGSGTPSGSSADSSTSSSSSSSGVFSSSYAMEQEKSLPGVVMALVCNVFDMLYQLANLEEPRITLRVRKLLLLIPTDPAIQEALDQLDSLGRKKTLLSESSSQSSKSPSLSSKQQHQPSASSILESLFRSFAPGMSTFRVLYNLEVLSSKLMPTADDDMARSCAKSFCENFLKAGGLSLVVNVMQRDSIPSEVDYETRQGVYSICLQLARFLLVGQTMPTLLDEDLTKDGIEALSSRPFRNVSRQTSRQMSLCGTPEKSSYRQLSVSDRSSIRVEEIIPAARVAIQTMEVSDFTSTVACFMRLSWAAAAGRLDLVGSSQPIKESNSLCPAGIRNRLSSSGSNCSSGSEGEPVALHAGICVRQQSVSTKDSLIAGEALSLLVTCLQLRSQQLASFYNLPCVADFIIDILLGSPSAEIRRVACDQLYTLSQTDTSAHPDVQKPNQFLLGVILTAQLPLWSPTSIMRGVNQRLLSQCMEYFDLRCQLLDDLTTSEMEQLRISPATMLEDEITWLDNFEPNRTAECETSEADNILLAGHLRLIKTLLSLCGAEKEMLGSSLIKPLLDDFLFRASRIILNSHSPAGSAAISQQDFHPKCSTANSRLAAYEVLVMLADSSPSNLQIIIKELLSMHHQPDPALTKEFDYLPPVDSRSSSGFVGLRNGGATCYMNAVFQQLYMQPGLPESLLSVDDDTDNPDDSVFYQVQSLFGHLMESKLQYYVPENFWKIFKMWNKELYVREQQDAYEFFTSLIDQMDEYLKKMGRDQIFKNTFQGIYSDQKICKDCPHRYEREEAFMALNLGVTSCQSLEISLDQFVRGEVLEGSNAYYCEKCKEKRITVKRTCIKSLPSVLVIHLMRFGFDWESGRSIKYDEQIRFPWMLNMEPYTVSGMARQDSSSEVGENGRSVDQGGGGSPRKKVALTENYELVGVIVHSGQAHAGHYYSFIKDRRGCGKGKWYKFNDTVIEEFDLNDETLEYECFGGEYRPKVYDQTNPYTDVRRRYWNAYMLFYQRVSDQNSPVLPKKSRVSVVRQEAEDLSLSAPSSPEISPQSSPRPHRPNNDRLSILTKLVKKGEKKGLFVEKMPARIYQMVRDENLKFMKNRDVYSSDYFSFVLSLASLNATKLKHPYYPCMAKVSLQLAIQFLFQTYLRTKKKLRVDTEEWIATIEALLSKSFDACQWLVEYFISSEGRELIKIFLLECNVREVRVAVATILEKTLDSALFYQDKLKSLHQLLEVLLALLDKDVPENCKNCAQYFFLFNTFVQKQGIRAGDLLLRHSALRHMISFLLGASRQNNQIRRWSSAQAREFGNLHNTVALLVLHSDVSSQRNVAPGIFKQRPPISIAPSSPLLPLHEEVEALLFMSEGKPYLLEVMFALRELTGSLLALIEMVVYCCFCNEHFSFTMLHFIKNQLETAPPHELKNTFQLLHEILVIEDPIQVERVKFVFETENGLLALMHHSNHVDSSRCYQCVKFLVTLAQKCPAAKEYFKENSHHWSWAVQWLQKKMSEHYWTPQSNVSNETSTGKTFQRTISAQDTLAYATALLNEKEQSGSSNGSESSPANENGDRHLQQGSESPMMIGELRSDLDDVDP
# Summary of the method: as §1
# [4] = target: T3, USP25 (UniProt Q9UHP3)
# T3 sequence (whole entry): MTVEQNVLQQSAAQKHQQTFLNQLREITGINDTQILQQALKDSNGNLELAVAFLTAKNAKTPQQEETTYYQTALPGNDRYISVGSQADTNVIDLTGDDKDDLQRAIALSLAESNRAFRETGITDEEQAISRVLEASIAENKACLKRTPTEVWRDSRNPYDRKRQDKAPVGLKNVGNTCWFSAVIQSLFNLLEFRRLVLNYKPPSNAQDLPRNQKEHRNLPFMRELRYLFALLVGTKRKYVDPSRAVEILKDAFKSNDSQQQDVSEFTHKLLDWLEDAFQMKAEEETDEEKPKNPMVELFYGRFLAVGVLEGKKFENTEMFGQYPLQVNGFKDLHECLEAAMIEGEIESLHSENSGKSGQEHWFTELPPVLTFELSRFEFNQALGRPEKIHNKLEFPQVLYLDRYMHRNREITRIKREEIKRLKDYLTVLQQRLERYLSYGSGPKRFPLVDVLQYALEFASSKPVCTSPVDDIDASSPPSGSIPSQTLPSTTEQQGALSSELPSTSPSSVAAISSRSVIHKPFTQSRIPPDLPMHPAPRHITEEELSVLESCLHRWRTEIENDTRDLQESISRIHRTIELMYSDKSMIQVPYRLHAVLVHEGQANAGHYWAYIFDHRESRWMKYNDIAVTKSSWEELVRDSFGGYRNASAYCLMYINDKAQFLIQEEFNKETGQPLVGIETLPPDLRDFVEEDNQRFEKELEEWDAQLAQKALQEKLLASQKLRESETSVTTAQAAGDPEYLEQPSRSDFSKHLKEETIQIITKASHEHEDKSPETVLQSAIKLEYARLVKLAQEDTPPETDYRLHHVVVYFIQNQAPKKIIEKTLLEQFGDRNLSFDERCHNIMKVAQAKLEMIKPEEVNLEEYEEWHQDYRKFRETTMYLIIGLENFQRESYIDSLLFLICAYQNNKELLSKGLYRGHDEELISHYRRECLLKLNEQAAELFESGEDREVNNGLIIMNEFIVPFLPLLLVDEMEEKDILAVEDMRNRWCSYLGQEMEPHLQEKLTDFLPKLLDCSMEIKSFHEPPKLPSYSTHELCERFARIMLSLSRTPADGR
# Summary of the method: as §1
# [5] = target: T4, USP28 (UniProt Q96RU2)
# T4 sequence (whole entry): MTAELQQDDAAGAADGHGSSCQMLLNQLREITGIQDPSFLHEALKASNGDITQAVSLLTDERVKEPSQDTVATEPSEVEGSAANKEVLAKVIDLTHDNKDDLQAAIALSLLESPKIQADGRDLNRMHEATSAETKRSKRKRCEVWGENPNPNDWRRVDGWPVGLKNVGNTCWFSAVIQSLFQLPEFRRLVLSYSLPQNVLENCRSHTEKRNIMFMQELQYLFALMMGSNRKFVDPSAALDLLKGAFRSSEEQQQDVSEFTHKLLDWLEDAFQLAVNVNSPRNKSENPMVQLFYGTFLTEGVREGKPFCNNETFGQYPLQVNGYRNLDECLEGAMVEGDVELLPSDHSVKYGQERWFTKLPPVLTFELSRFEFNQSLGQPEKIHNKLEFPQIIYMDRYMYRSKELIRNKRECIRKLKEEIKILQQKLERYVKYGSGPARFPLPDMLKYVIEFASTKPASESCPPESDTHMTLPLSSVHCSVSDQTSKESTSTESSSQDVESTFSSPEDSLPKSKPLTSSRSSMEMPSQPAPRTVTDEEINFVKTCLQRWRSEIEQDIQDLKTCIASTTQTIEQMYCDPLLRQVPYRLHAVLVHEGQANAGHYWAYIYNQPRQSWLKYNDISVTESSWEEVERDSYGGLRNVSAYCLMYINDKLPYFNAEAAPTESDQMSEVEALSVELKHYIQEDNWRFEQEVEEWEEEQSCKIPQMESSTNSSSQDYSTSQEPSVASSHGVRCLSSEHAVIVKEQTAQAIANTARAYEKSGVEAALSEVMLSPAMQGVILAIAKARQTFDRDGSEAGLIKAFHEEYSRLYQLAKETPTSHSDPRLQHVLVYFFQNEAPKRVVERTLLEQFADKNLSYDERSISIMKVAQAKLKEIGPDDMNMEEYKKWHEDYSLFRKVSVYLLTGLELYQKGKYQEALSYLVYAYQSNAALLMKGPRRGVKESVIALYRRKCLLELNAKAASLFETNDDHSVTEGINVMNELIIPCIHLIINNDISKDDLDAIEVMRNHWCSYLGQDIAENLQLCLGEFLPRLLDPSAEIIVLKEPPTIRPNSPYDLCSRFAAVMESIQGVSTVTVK
# Summary of the method: as §1
smiles,measurement,setting,value
O=C(CCl)N1CCc2nc[nH]c2C1c1ccc(Cl)cc1 (stereo not given),log2 ratio of Biotin-Ahx-Ub-VS probe labelling,[1],-0.509
same,log2 ratio of Biotin-Ahx-Ub-VS probe labelling,[2],0.00421
same,log2 ratio of Biotin-Ahx-Ub-VS probe labelling,[3],-1.47 (active)
same,log2 ratio of Biotin-Ahx-Ub-VS probe labelling,[4],-0.591
same,log2 ratio of Biotin-Ahx-Ub-VS probe labelling,[5],-0.738
